Inconclusive results are not listed. Calls of active or inactive are those of the source. Cut-off read from the data, not from the text of the source, unless noted: active = inhibition above about 80%; inactive = the rest.
Tests used:
[1] = viability loss in pontine glioma line – cell-based, SU-DIPG-XVII, MIPE5.0, CellTiter-Glo, qHTS, dose response (AID 1347060; cut-off not given, nearly all actives have AC50 up to about 26 µM;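 note: cells exposed to compound for 48 hours before viability readout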); conditions: CellTiter-Glo ATP luminescence
[2] = viability loss in pontine glioma line – cell-based, SU-DIPG-XIII, MIPE5.0, CellTiter-Glo, qHTS, dose response (AID 1347064; cut-off not given, nearly all actives have AC50 up to about 23 µM); conditions: CellTiter-Glo ATP luminescence
[3] = viability loss in pontine glioma line – cell-based, SU-DIPG-XXV, MIPE5.0, CellTiter-Glo, qHTS, dose response (AID 1347065; cut-off not given, nearly all actives have AC50 up to about 26 µM;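 note: cells exposed to compound for 48 hours before ATP readout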); conditions: CellTiter-Glo ATP luminescence
[4] = JHH-DIPG-1 glioma cell viability, MIPE5.0 library, CellTiter-Glo luminescence, qHTS (AID 1347067; cut-off not given, nearly all actives have AC50 up to about 26 µM;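 note: cells exposed to compound for 48 hours before readout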); conditions: JHH-DIPG-1 glioma viability, CellTiter-Glo ATP luminescence
[5] = growth inhibition of DIPG cells – cell-based, MIPE5.0 library, qHTS (AID 1347068; cut-off not given, nearly all actives have IC50 up to about 30 µM); conditions: SU-DIPG-XXV viability
[6] = growth inhibition, single agent or in combination, cell-based, chromothripsis tumors, cisplatin or BGB combos (AID 1671449); conditions: LFS_MB_P medulloblastoma cells;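 note: cells exposed for 96 hours; 0% = vehicle DMSO and 100% = killing by high DMSO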
[7] = growth inhibition, single agent and combos, cell-based, chromothripsis tumors, cisplatin or BGB combos (AID 1671450); conditions: HDN33 neuroblastoma cells, stronger effect = higher value;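 note: cells exposed to compound for four days; 0% = vehicle DMSO and 100% = cell killing by high DMSO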
[8] = growth inhibition, single agents and combos, ICB984, cell-based, cisplatin or BGB combos, synergistic combos for chromothripsis tumors (AID 1671451; call rule not given here;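 note: cells exposed for 96 hours before readout; 0% = vehicle DMSO and 100% = killing by high DMSO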); conditions: ICB984 medulloblastoma cells, drug combinations, stronger effect = higher value
[9] = growth inhibition, single agents and combos, LFS_MB_1R, cell-based, cisplatin or BGB combos, synergistic combos for chromothripsis tumors (AID 1671452); conditions: LFS_MB_1R medulloblastoma cells, stronger effect = higher value;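 note: cells exposed for 96 hours before readout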
[10] = growth inhibition, single agents and combos, HTB85, cell-based, BGB or cisplatin IC20 combos, synergistic combos for chromothripsis tumors (AID 1671453); conditions: HTB85 osteosarcoma cells, drug combinations, stronger effect = higher value;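 note: cells exposed for 96 hours before readout; 0% = vehicle DMSO and 100% = high DMSO killing control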
[11] = growth inhibition, single agents and combos, CRL2098, cell-based, BGB or cisplatin IC20 combos, synergistic combos for chromothripsis tumors (AID 1671454); conditions: CRL2098 osteosarcoma cells, drug combinations, stronger effect = higher value;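 note: cells exposed for 96 h before readout; 0% = vehicle DMSO and 100% = killing by high DMSO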
[12] = growth inhibition, single agents and combos, HD-MB03, cell-based, BGB or cisplatin IC20 combos, synergistic combos for chromothripsis tumors (AID 1671455; in the data active = inhibition above about 83%;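 note: 0% = vehicle DMSO and 100% = high DMSO as cytotoxic control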); conditions: HD-MB03 medulloblastoma cells, stronger effect = higher value
[13] = growth inhibition, single agents and combos, UWB1.289, cell-based, BGB or cisplatin combos, synergistic combos for chromothripsis tumors (AID 1671456); conditions: UWB1.289 ovarian carcinoma cells, stronger effect = higher value;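 note: cells exposed to compound for four days; 0% = vehicle DMSO and 100% = killing by high DMSO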
[14] = growth inhibition, single agents and combos, LFS_MB_2R, cell-based, cisplatin combos, synergistic combos for chromothripsis tumors (AID 1671457); conditions: LFS_MB_2R medulloblastoma cells, stronger effect = higher value;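 note: cells exposed to compound for four days before readout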
[15] = growth inhibition, MDA-MB-436, cell-based, BGB or cisplatin combos, synergistic combos for chromothripsis tumors (AID 1671458; call rule not given here;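 note: cells exposed for 96 hours; 0% = vehicle DMSO and 100% = killing by high DMSO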); conditions: MDA-MB-436 breast carcinoma growth inhibition, drug combinations, stronger effect = higher value
[16] = UWB1.289_BRCA1 ovarian cancer growth, cell-based, BGB or cisplatin combinations (AID 1671459); conditions: UWB1.289 BRCA1 ovarian carcinoma, drug combinations, stronger effect = higher value
[17] = drug combination toxicity in non-malignant astrocytes – cell-based, BGB or cisplatin IC20 combos, cytotoxicity control for chromothriptic childhood tumor combination screen (AID 1671460); conditions: Human astrocytes, viability inhibition, drug combinations, at 0.5 µM, stronger effect = higher value;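 note: cells exposed to compounds for 96 hours before viability readout; 0% = vehicle and 100% = killing control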
[18] = BT084 cell growth, single and combined drugs, ICGC_MB145, cisplatin and BGB IC40 combos (AID 1671461); conditions: BT084 medulloblastoma cells, drug combinations, stronger effect = higher value;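 note: cells exposed to drugs for 96 hours; 0% = vehicle DMSO and 100% = high DMSO full killing control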
[19] = RCMB18 cell growth, single agent and combined, cisplatin and BGB IC40 combos (AID 1671462); conditions: RCMB18 medulloblastoma cells, stronger effect = higher value;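 note: cells exposed to compound for four days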
[20] = CRL1545 cell growth, single agent and combined, cisplatin and BGB IC20 combos (AID 1671464); conditions: CRL1545 osteosarcoma cells, stronger effect = higher value;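 note: cells exposed to compound for 96 hours before readout; 0% = vehicle DMSO and 100% = high DMSO killing control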
[21] = measured here: combination with BGB IC40, at 0.05 µM
[22] = measured here: with BGB IC20 combination, at 0.5 µM
[23] = measured here: with cisplatin IC20 combination, at 0.5 µM
[24] = measured here: combination with cisplatin, at 0.5 µM
[25] = measured here: combination with cisplatin, at 5 µM

## Cn1c(COP(=O)(NCCBr)NCCBr)cnc1[N+](=O)[O-]
[1]
  AC50: 20.9 µM (active)
[2]
  outcome: inactive
[3]
  outcome: inactive
[4]
  outcome: inactive
[5]
  outcome: inactive
[6]; at 0.5 µM, stronger effect = higher value
  inhibition: 16.6% (inactive)
[6]; measured here: combination with BGB IC20, at 0.005 µM
  inhibition: -38.7%
[6]; measured here: combination with BGB IC40, at 0.005 µM
  inhibition: -32.5%
[6]; [21]
  inhibition: -39.8%
[6]; measured here: combination with cisplatin, at 0.5 µM, stronger effect = higher value
  inhibition: 62.9%
[6]; measured here: combination with cisplatin, at 5 µM, stronger effect = higher value
  inhibition: -58.8%
[7]; BGB combo, at 5 µM
  inhibition: 19.8%
[7]; at 0.5 µM
  inhibition: -18.8% (inactive)
[7]; cisplatin combo, at 5 µM
  inhibition: 19.2%
[7]; [22]
  inhibition: -21.2%
[7]; [23]
  inhibition: -10.2%
[7]; single agent, at 5 µM
  inhibition: 80.3%
[8]; BGB IC20 combo, at 0.005 µM
  inhibition: -13.2%
[8]; BGB IC40 combo, at 0.005 µM
  inhibition: -25.1%
[8]; BGB IC40 combo, at 0.05 µM
  inhibition: -34.6%
[8]; at 0.5 µM
  inhibition: -26% (inactive)
[8]; cisplatin combo, at 0.05 µM
  inhibition: -39.4%
[8]; cisplatin combo, at 0.5 µM
  inhibition: -24.4%
[8]; cisplatin combo, at 5 µM
  inhibition: -33.7%
[8]; measured here: 5 uM single agent, at 5 µM
  inhibition: -29.2%
[9]; at 0.5 µM
  inhibition: -28.2% (inactive)
[9]; [21]
  inhibition: -23.6%
[9]; [24]
  inhibition: -60.8%
[9]; [25]
  inhibition: 3.76%
[10]; at 0.5 µM
  inhibition: -13.1% (inactive)
[10]; measured here: with BGB IC20, at 0.5 µM
  inhibition: -24.6%
[10]; measured here: with BGB IC20, at 5 µM
  inhibition: 10.3%
[10]; measured here: with cisplatin IC20, at 0.5 µM
  inhibition: -0.449%
[10]; measured here: with cisplatin IC20, at 5 µM
  inhibition: 2.49%
[10]; single agent, at 5 µM
  inhibition: 1.71%
[11]; at 0.5 µM
  inhibition: -67.6% (inactive)
[11]; measured here: combination with BGB at IC20, at 0.5 µM
  inhibition: -30.9%
[11]; measured here: combination with cisplatin at IC20, at 0.5 µM
  inhibition: -117%
[12]; at 0.5 µM
  inhibition: -3.14% (inactive)
[12]; measured here: combo with BGB at IC20, at 0.5 µM
  inhibition: -10.4%
[12]; measured here: combo with cisplatin at IC20, at 0.5 µM
  inhibition: 4.61%
[13]; at 0.5 µM
  inhibition: 3.29% (inactive)
[13]; measured here: inhibition with BGB combination, at 0.05 µM
  inhibition: -25.1%
[13]; measured here: inhibition with cisplatin combination, at 0.05 µM
  inhibition: -14.8%
[14]; at 0.5 µM
  inhibition: -29.8% (inactive)
[14]; [24]
  inhibition: -33.9%
[14]; [25]
  inhibition: -23.3%
[15]; at 0.5 µM
  inhibition: -13.5% (inactive)
[15]; measured here: BGB combination, at 0.5 µM
  inhibition: -12%
[15]; measured here: BGB combination, at 5 µM
  inhibition: 10.1%
[15]; measured here: cisplatin combination, at 0.5 µM
  inhibition: -29.2%
[15]; measured here: cisplatin combination, at 5 µM
  inhibition: 7.72%
[16]; BGB combination, concentration series, at 5 µM
  inhibition: -3.84%
[16]; at 0.5 µM
  inhibition: -16% (inactive)
[16]; cisplatin combination, concentration series, at 5 µM
  inhibition: -17.2%
[17]
  inhibition: -2.6% (inactive)
[17]; measured here: combo with BGB IC20
  inhibition: -17%
[17]; measured here: combo with cisplatin IC20
  inhibition: 9.13%
[18]; at 0.5 µM
  inhibition: -25.1% (inactive)
[18]; cisplatin combination, at 0.5 µM
  inhibition: -38.4%
[18]; cisplatin combination, at 5 µM
  inhibition: -11.7%
[18]; measured here: BGB IC40 combination 0.05 uM, at 0.05 µM
  inhibition: 14.8%
[18]; single agent, at 5 µM
  inhibition: -36.3%
[19]; at 0.5 µM
  inhibition: -3.65% (inactive)
[19]; cisplatin combo, at 5 µM
  inhibition: 1.65%
[19]; measured here: BGB IC40 combination, at 0.05 µM
  inhibition: -12.5%
[19]; [24]
  inhibition: 13.3%
[19]; single agent, at 5 µM
  inhibition: -38.1%
[20]; at 0.5 µM
  inhibition: -36.2% (inactive)
[20]; [22]
  inhibition: -10%
[20]; [23]
  inhibition: -51.7%
[20]; single agent, at 0.05 µM
  inhibition: -14%
[20]; single agent, at 5 µM
  inhibition: 52.6%
